Assay results reported in PubChem BioAssay (NCI).
Compounds without any hit were thinned out: in the full panel of roughly 83,000, 20% have a hit.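 Single-dose data. Exposure time 48 hours. Values below 10 considered active.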 Unmarked numbers belong to inactive results. Calls of active or inactive are those of the source.

Experiments:
Assay in all cases: NCI-60 one-dose screen, 48 h (100 = growth as untreated, 0 = no growth, -100 = all killed)
Conditions in all cases: 10 µM unless noted
SR leukemia = tested on: SR leukemia
RPMI-8226 leukemia = tested on: RPMI-8226 leukemia
OVCAR-8 ovarian = tested on: OVCAR-8 ovarian
OVCAR-5 ovarian = tested on: OVCAR-5 ovarian
OVCAR-4 ovarian = tested on: OVCAR-4 ovarian
SK-OV-3 ovarian = tested on: SK-OV-3 ovarian
IGROV1 ovarian = tested on: IGROV1 ovarian
OVCAR-3 ovarian = tested on: OVCAR-3 ovarian
HS 578T breast = tested on: HS 578T breast
NCI/ADR-RES ovarian = tested on: NCI/ADR-RES ovarian

Row | Compound | growth (SR leukemia) | growth (RPMI-8226 leukemia) | growth (OVCAR-8 ovarian) | growth (OVCAR-5 ovarian) | growth (OVCAR-4 ovarian) | growth (SK-OV-3 ovarian) | growth (IGROV1 ovarian) | growth (OVCAR-3 ovarian) | growth (HS 578T breast) | growth (NCI/ADR-RES ovarian)
1 | Cc1cc(C)c2[nH]c(=O)c(C(c3nnnn3Cc3ccc4c(c3)OCO4)N3CCN(C)CC3)cc2c1 (configuration not stated) | 96.9% | 100% | 114% | 108% | 108% | 111% | 111% | 122% | 108% | 108%
2 | COc1ccc(C2=Nc3c(N)nc(N)nc3NC(c3ccc(Oc4nc(Nc5ccc(F)cc5)nc(N(C)C)n4)c(OC)c3)C2)cc1 (configuration not stated) | -29.4% (active) | 36.2% | 81.7% | 108% | 48.4% | 93.2% | 63.5% | 82.5% | 37.6% | 62.7%
3 | O=C(Nc1ccc(-c2ccc3c(c2)NC(=O)/C3=C\c2ccc[nH]2)cc1)Nc1ccc(Cl)c(C(F)(F)F)c1 | 6.31% (active) | 30.3% | 50.5% | 51.2% | 28.9% | 68.3% | 61.7% | 29.1% |  | 51.7%
4 | COc1ccc(NC(=O)NN2C(=O)c3ccccc3N(C)C2c2ccc(OC)cc2)cc1 (configuration not stated) | 88.4% | 99.1% | 103% | 107% | 96.7% | 101% | 108% | 89.8% | 101% | 92.2%
5 | COc1ccc2[nH]c(O)c(N=NC(=O)c3ccc4nc(-c5ccc(Cl)cc5)[nH]c4c3)c2c1 | 34.2% | 103% | 48.4% | 72.1% | 48.9% | 90.8% | 78.1% | 71.8% | 37.7% | 116%
6 | O=C(N/N=C/c1ccoc1)c1[nH]c2ccc(Br)cc2c1-c1ccccc1 | -13.1% (active) | 2.8% (active) | -47.6% (active) | -100% (active) | -86.8% (active) | -83.6% (active) | -87.4% (active) | -45.8% (active) | -28% (active) | -72.5% (active)
7 | COc1ccc2[nH]c(O)c(N=Nc3nc(-c4ccc(C#N)cc4)cs3)c2c1 | 17.4% | 34.9% | 58.2% | 94.1% | -46.8% (active) | 104% | 77.6% | 8.62% (active) | 36.5% | 63.1%
8 | CC(=O)c1c2c(c3ccc4c5ccccc5ccc4n13)C(=O)c1ccccc1C2=O | 77.4% | 101% | 89.2% | 115% | 85.4% | 97.1% | 84.5% | 108% | 82.2% | 96.3%
9 | COc1ccc2[nH]c(O)c(N=Nc3nc(-c4ccc(Cl)cc4)cs3)c2c1 | 5.78% (active) | 13.1% | -64.4% (active) | 10.3% | -49.9% (active) | -38.4% (active) | -3.99% (active) | -90.4% (active) |  | -37.4% (active)
10 | Cn1ncc2c(N)nc(Oc3ccccc3-c3ccccc3)nc21 | -4.14% (active) | 19.4% | 36.2% | 66.8% | 58.3% | 110% | 38.6% | 27.9% | 40.9% | -9.01% (active)
11 | Cn1cc(-c2cc(N)n3nc(-c4c[nH]c5ccc(F)cc45)cc3n2)c2cccnc21 | -11.7% (active) | -30.3% (active) | -59.6% (active) | -81.1% (active) | -30% (active) | -56% (active) | -71.4% (active) | -76.1% (active) | -14.6% (active) | -44.7% (active)
12 | OC(c1ccccc1)(c1ccccc1)C1CCN(c2ccc3nnc(Cl)n3n2)CC1 | -22.3% (active) | 13.8% | 33.9% | 70% | 30.3% | 90.2% | 39.8% | 42.2% |  | 18.6%
13 | COc1ccc2[nH]c(=O)c(CSc3ccccc3Nc3nccc(-c4ccc(Cl)cc4)n3)cc2c1 | -1.58% (active) | 30.4% | 39.5% | 84.7% | 38.3% | 57.7% | 55.9% | 39.8% |  | 34.4%
14 | CC(=O)c1ccc2c(N)c(C(=O)Nc3ccc(C(F)(F)F)cc3)sc2n1 | 39.3% | 37.3% | 61.1% | 92.8% | 35.6% | 89.1% | 93.5% | 94.4% | 84.2% | 34.8%
15 | CCCCCCCCc1ccc(C(=O)Nc2ccc(C)cc2C(=O)O)cc1 | 90% | 63.5% | 94.1% | 109% | 99.8% | 100% | 83.9% | 94% | 105% | 94.1%
16 | C=CC[n+]1cccc2c3ccccc3ccc21 | 46.5% | 27.6% | 41.1% | 70.8% | 42% | 77% | 72.5% | 35.9% | 43.7% | 97.2%
17 | Cc1nn(-c2ccccc2)c2ncn(CC(=O)N/N=C/c3ccccc3O)c(=O)c12 | 13.3% | 45.4% | 19.7% | 63.2% | 39.4% | 37.7% | 40.6% | 18% |  | 23.3%
18 | CN1C(=O)/C(=C\C(=O)c2cc3ccccc3oc2=O)c2ccccc21 | 38% | 62.3% | 47.3% | 84.3% | 74.8% | 80.8% | 82.3% | 51.8% | 57.3% | 53.3%
19 | COc1cc(CNC(=O)[C@]23CCC(C)(C)CC2C2=CCC4[C@@]5(C)CCC(OC(C)=O)C(C)(C)C5CC[C@@]4(C)[C@]2(C)CC3)ccc1OCc1cn(-c2ccc(Cl)cc2Cl)nn1 (some centres not stated) | 103% | 89.9% | 102% | 102% | 102% | 112% | 92.8% | 112% |  | 120%
20 | COc1cc2cc(C(=O)N3C[C@@H](CCl)c4c3cc(OC(=O)N(CCC(=O)N3CCN(C)CC3)[C@H]3CCSSC3)c3ccccc43)[nH]c2c(OC)c1OC | -22.9% (active) | -5.04% (active) | -49.8% (active) | -4.73% (active) | -11.9% (active) | 10.8% | -16.7% (active) | -55.8% (active) | -14.1% (active) | -55.3% (active)
21 | O=c1[nH]c2ccccc2cc1CSc1ccccc1Nc1nccc(-c2ccc3c(c2)OCO3)n1 | 103% | 92.2% | 46.8% | 99.5% | 25.4% | 82.7% | 99.2% | 83.9% |  | 53.1%
22 | Cc1ccc(C(=O)Nc2cc(-c3ccccc3)cc(C(F)(F)F)c2)cc1C#Cc1cnc2cccnn12 | 44.8% | 36.9% | 75.3% | 85.3% | 49% | 123% | 93.1% | 95.5% |  | 63.2%
23 | O=C(NC(=S)N1CCN(c2ncnc3c2cnn3-c2ccccc2)CC1)c1ccc(Br)cc1 | 14.1% | 83.4% | 47.4% | 81.8% | 41.9% | 57% | 72.1% | 89.6% | 53.8% | 53.9%
24 | CN(C)c1nc(NCCNS(=O)(=O)c2ccc(C(=O)/C=C/c3ccc(Cl)cc3)cc2)nc(N2CCOCC2)n1 | -12.8% (active) | -22.8% (active) | 12.8% | 55.4% | 60% | 73.9% | -71.2% (active) | -9.86% (active) | 62% | 25.5%
25 | Cc1ccc(Nc2nnc(-c3c[nH]c4ccccc34)o2)c(C)c1 | 6.21% (active) | -7.61% (active) | -12.1% (active) | 16.3% | 71.9% | 16.2% | 12.2% | 12.3% | 30.9% | -29.2% (active)
26 | N/C(=N\c1nc2ccc([N+](=O)[O-])cc2s1)NC(=O)Nc1ccccc1Cl | 23.6% | 60.7% | 6.87% (active) | 38.2% | -26.5% (active) | 24.2% | 55.8% | -52.8% (active) | 59.7% | 37.6%
27 | O=C1Nc2ccccc2/C1=C/C(=O)c1cc2ccccc2oc1=O | 56.8% | 95.9% | 109% | 112% | 104% | 91.9% | 98.3% | 55.9% | 105% | 107%
